# Screening data deposited in PubChem BioAssay by several laboratories.
# An excerpt weighted towards active compounds, which were near 2.7% of everything screened.
# F508del corr: F508del CFTR correction, initial screen, CFBE line, single point; CFBE cells, YFP halide quenching; stimulated with forskolin plus potentiator P3; % fluorescence drop versus neutral controls; activity (quench increase), % at 7.58 µM; actives 0.36% (n = 350,000); AID 720511, 2013;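 active means mean added fluorescence quench of at least 8% versus neutral control, with both replicates also reaching 8%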;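 further: cells transiently co-express mutant CFTR-F508del with the halide-sensitive YFP; corrector assay measuring rescue of mutant channel to the surface after 24 h compound exposure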
# CendR NRP1 mod: modulators of CendR peptide binding to NRP-1, primary screen, biochemical, fluorescence polarization, uHTS; Neuropilin-1 (Homo sapiens), O14786; FAM-RPARPAR peptide binding to NRP-1; inhibition, % at 25 µM; actives 0.85% (n = 360,000);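 active means inhibition or corrected inhibition above about 18%, plus a signal ratio from 0.5 to 1.5, limit read from the data, passing the limit was not always enough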
# Target sequence (O14786 whole entry, looked up): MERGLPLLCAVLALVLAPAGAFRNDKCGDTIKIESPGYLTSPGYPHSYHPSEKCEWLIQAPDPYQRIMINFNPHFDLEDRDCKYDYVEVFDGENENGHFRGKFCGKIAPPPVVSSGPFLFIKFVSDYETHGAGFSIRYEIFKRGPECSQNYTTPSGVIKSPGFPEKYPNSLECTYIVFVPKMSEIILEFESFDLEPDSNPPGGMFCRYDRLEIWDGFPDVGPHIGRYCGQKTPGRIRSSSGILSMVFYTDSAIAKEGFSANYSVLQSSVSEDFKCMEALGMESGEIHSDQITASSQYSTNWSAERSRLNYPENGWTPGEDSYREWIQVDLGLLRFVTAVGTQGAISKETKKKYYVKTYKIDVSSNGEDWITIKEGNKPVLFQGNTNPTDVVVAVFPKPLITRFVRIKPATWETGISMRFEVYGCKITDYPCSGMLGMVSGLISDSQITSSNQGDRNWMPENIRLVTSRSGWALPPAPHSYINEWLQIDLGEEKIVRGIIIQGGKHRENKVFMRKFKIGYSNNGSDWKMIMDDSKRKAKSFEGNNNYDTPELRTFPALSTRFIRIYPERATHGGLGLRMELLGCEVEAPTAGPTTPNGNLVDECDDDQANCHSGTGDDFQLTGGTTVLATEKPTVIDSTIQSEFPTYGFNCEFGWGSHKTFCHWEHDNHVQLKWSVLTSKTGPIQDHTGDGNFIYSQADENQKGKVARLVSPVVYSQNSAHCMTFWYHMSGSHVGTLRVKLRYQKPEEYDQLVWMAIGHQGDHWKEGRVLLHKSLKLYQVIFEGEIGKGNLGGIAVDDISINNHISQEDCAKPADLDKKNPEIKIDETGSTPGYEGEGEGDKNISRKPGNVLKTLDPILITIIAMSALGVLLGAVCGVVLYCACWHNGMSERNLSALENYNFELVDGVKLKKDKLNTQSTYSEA
# MPTP inh: mitochondrial permeability transition pore inhibitors, primary screen, biochemical, isolated mouse mitochondria, absorbance; Ca2+ swelling absorbance, 30 min; inhibition, % at 10 µM; actives 1.4% (n = 360,000); AID 602449, 2012;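 active means inhibition of 50% or more, scaled per plate between neutral and stimulator controls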;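 further: 0% = DMSO wells given calcium and 100% = 1 mM EGTA wells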
# SKN-1 block: suppressors of acrylamide-induced Pgst-4::GFP reporter in worms, primary screen, SKN-1 inhibitor project, whole organism, uHTS, GFP/RFP fluorescence ratio, strain VP596 | C. elegans VP596 Pgst-4::GFP/RFP ratio, 24 h | inhibition, % at 21.8 µM | actives 0.49% (n = 360,000) | AID 624304, 2012;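 active means interference check ratio from 0.5 to 1.5 plus GFP to RFP signal ratio inhibition reaching or exceeding a fixed threshold, cut at about 30% in these data, passing the limit was not always enough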
# ATG4B inhibitor: ATG4B protease inhibitors, primary screen, biochemical, fluorescence, uHTS. Cysteine protease ATG4B (Homo sapiens), Q9Y4P1. ATG4B cleavage of LC3-PLA2, NBD-HPC fluorescence, 1 h. inhibition, % at 8.33 µM. actives 0.51% (n = 340,000); in the data active means inhibition above about 40%
# Active calls of the source: *; · = no result given.
SMILES,F508del corr,CendR NRP1 mod,MPTP inh,SKN-1 block,ATG4B inhibitor
CC[n+]1c(/C=C/Nc2ccccc2)sc2ccccc21,·,2,1,39*,5
O=C(NCc1ccc(F)cc1)c1cccnc1C(=O)O,1,27*,0,11,7
CC/C=C/C(=O)N1CC2(CC(c3cccc(NC(=O)c4ccccc4)c3)=NO2)C[C@@H]1C(N)=O (stereo partly drawn),-2,23*,0,-2,-12
COc1c(C=O)c2c(c(OC)c1OC)-c1ccc(OC)c(=O)cc1C(NC(C)=O)CC2 (stereo not drawn),11*,-4,2,3,-1
CNC(=O)C1CC(=O)N(c2ccc(OCC(=O)Nc3ccccc3)cc2)C1 (stereo not drawn),10*,-26,-1,12,12
CCn1cc(C(=O)OCC(=O)NCc2ccc3c(c2)OCO3)c(=O)c2ccc(C)nc21,·,-2,0,35*,5
CC(C)NC(=O)N(C)C[C@@H]1Oc2ncc(-c3cccc(C#N)c3)cc2C(=O)N([C@@H](C)CO)C[C@H]1C,-3,·,·,·,·
CC(C)(C)OC(=O)[C@H](Cc1ccccc1)NC(=O)c1[nH]cnc1C(=O)Nc1cccc(Cl)c1,-1,23*,1,-2,-9
O=C(C[C@H]1CC[C@H](NC(=O)C2CCC2)[C@@H](CO)O1)NCc1ccccc1Cl,0,·,·,·,·
C#CCOc1nc(C)cc(C)c1S(=O)(=O)c1ccccc1C,-3,35*,1,-1,0
CCC(=O)Nc1ccc2c(c1)C(=O)N(C)[C@@H]1CC[C@H](CC(=O)NC3CCCC3)O[C@@H]1CO2,-2,·,·,·,·
O=C(Nc1ccc(Cl)cc1)N1C[C@H]2[C@@H](c3ccccc31)[C@H](CO)N2C(=O)c1cccnc1,-1,·,·,·,·
Cc1ccc(O)c(CNCCNCc2cc(C)ccc2O)c1,0,25*,4,-13,-4
O=C(C[C@@H]1CC[C@@H]2[C@H](COC[C@H](O)CN2Cc2ccc(Oc3ccccc3)cc2)O1)N1CCN(c2ccccc2)CC1,8.9*,·,·,·,·
CC(=O)Nc1c2c3c(cccc3n(C)c1=O)C(=O)c1ccccc1-2,·,53*,0,8,-2
CC(C)NC(=O)N(C)C[C@@H]1Oc2ccc(NC(=O)Nc3ccc(C(F)(F)F)cc3)cc2CC(=O)N([C@@H](C)CO)C[C@@H]1C,-1,·,·,·,·
CCC(c1nnnn1CCOC)N1CCN(C(=O)c2ccco2)CC1 (stereo not drawn),·,2,-1,-19,4
CCC(=O)N1C[C@H](O)COC[C@H]2O[C@@H](CC(=O)NCc3ccccc3Cl)CC[C@@H]21,-2,·,·,·,·
CC(C)OC(=O)CSc1nc2cc3c(cc2cc1C#N)OCO3,·,2,0,34*,-5
O=C(NCCC1=CCCCC1)C1CC(=O)N(C2CCCCCC2)C1 (stereo not drawn),0,21*,1,9,8
Brc1cc(Br)c2nc(-c3cccs3)ccc2c1,·,4,12,58*,2
Cc1ccc(/C=N/NC(=O)c2c(-c3ccccc3)noc2C)c(O)c1,11*,-5,2,3,·
O=C(O)COC(=O)Cc1ccccc1Nc1c(Cl)cccc1Cl,16*,-9,-3,6,5
NS(=O)(=O)c1ccc(CCNC(=O)CNC(=O)COc2ccccc2)cc1,6,-4,0,-17,5
COc1ccc(C(=O)/C=C/c2ccc(N(C)C)cc2)c(OC)c1,18*,134,2,-7,-8
SMILES,F508del corr,CendR NRP1 mod,MPTP inh,SKN-1 block,ATG4B inhibitor
O=C(NC[C@@H]1CC[C@H]2[C@H](CN2S(=O)(=O)c2ccccc2[N+](=O)[O-])O1)Nc1ccccc1,-2,·,·,·,·
O=C(NCC[C@H]1CC[C@H](NC(=O)C2CC2)[C@@H](CO)O1)c1cnccn1,-4,·,·,·,·
O=C(O)c1ccc(N=N/C(=N\Nc2ccc(C(=O)O)cc2)c2ccccc2)cc1,-2,34*,3,14,7
CCN1CCN(CCc2nc3cc(NC(=O)COc4ccc(Cl)cc4)ccc3n2C)CC1,0,1,2,-7,-8
Clc1c(-c2ccccc2)nnn1-c1ccccc1,4,-5,-1,36*,11
COc1cccc(CNC(=S)Nc2cc(C)ccc2C)c1,2,6,-1,3,5
C[C@@H]1CN([C@H](C)CO)C(=O)c2cc(NC(=O)Cc3cn(C)c4ccccc34)ccc2O[C@@H]1CN(C)Cc1ccc(Cl)c(Cl)c1,8.1*,·,·,·,·
CN1CCN(C(=O)C[C@@H]2C[C@@H]3c4cc(NC(=O)C5CCOCC5)ccc4O[C@@H]3[C@@H](CO)O2)CC1,-2,·,·,·,·
O=C(c1ccccc1)c1c[nH]c2cc3c(cc2c1=O)OCCO3,·,7,-1,47*,7
CN(C)c1ccc(N2[C@@H](CC(=O)O)c3cc(C(F)(F)F)ccc3S2(=O)=O)cc1,-2,25*,0,9,9
c1ccc(CCNc2ccc3c(c2)Cc2ccccc2-3)nc1,-2,29*,2,-2,-3
O=C(COc1ccccc1)Nc1ccc(-c2ccc(N3CCOCC3)nn2)cc1,-1,22*,-2,-1,0
COc1ccccc1NS(=O)(=O)c1ccc(C)c(C(=O)Nc2ccc(S(=O)(=O)Nc3onc(C)c3C)cc2)c1,-2,33*,0,-19,-4
COc1ccc(S(=O)(=O)N(C)C[C@@H]2Oc3ccc(NS(=O)(=O)c4ccc(Cl)cc4)cc3C(=O)N([C@H](C)CO)C[C@@H]2C)cc1,1,·,·,·,·
COC(=O)c1c(C(=O)OC)c(-c2ccc(Cl)c(Cl)c2)n2c1CCC2,-1,23*,0,12,-9
Cc1ccccc1-c1ccc([C@H]2[C@@H](CO)N3C(=O)CN(C(=O)Nc4ccc(F)cc4)C[C@H]23)cc1,-2,·,·,·,·
CC(=O)NC(c1ccc2ccccc2c1)c1ccc2cccnc2c1O (stereo not drawn),13*,4,-1,2,3
C[C@@H]1CN([C@@H](C)CO)C(=O)c2cc(-c3ccccc3F)cnc2O[C@H]1CN(C)C(=O)C1CCCCC1,0,·,·,·,·
C=CCn1c(-c2ccccc2)ccc(C#N)c1=O,·,-4,3,65*,8
Cc1noc(C)c1COc1ccc(C(=O)NNC(=O)c2ccccc2F)cc1,·,6,-1,-17,0
COc1ccc(-c2cn(CC[C@H]3CC[C@H](NC(=O)c4cnccn4)[C@@H](CO)O3)nn2)cc1,-2,·,·,·,·
CCOC(=O)c1c(C)[nH]c(C(=O)NCc2ccccn2)c1C,0,5,0,6,0
O=C(CC[C@H]1O[C@@H](n2cnc3c(NC(=O)c4ccccc4)ncnc32)[C@H](O)[C@@H]1O)NCC(F)(F)F,-3,20*,-1,3,·
CC1(C)SC(=S)N(/N=C/c2ccc(O)cc2)C1N(O)C(=O)Nc1ccc([N+](=O)[O-])cc1 (stereo not drawn),·,-3,3,3,-11
O=C(CSc1nnc(-c2ccc(O)cc2)o1)N1CCOCC1,·,-3,1,-3,-10
Cc1ccc(N(CC(=O)NCc2ccco2)C(=O)CCC(=O)Nc2ccccn2)cc1C,·,-1,-4,-6,-9
CN(C)C(=O)c1cccc(-c2ccc3c(c2)[C@H]2[C@H](CCN2C(=O)C2CC2)[C@H](CO)N3)c1,-2,·,·,·,·
